PubChem BioAssay AID1159580 (chemical genetic matrix, 2015)
Out of some 5,500 compounds screened, about 2,000 (36%) were called active. Inconclusive results (about 18%) are left out. No stated cut-off is given here; in the data, active means normalized growth mostly below about 0.91 (no sharp cut-off); inconclusive means no clear call, values can overlap the other calls; inactive means mostly above about 0.92. The list shows a part of the results.

Assay: chemical genetic growth profiling, strain panel (AID 1159580);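 further: tested at 20 µM; growth read once vehicle control cultures reached saturation at 30 °C; 1 = growth at the plate median or of vehicle wells; lower values mean less growth of the strain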
Conditions: S. cerevisiae deletion strains, growth OD
[1] = locus YAL040C, strain CLN3, active compounds read low
[2] = locus YCL061C, strain MRC1 (second series), active compounds read low
[3] = locus YDR363W, strain ESC2, active compounds read low
[4] = locus YER002W, strain NOP16, active compounds read low
[5] = locus YNL175C, strain NOP13, active compounds read low
[6] = locus YNL197C, strain WHI3, active compounds read low
[7] = locus YNL224C, strain SQS1, active compounds read low
[8] = locus YOR083W, strain WHI5 (second series), active compounds read low

Measured: normalized growth

Nc1ncnc2c1ncn2[C@@H]1O[C@H](COP(=O)(O)CP(=O)(O)OP(=O)(O)O)[C@H](O)C1O (some centres undefined)
inactive: [1] 1.08 | [2] 0.999 | [3] 1 | [4] 0.983 | locus YGR078C, strain PAC10, active compounds read low 1.02 | locus YJR075W, strain HOC1, active compounds read low 1.02 | locus YMR263W, strain SAP30, active compounds read low 1 | [5] 1 | [6] 1 | [7] 0.999 | [8] 1

Nc1ncnc2c1ncn2[C@@H]1O[C@H](COP(=O)(O)OP(=O)(O)OP(=O)(O)OP(=O)(O)OC[C@@H]2O[C@H](n3cnc4c(N)ncnc43)C(O)[C@@H]2O)[C@H](O)C1O (some centres undefined)
inactive: locus YAL013W, strain DEP1, active compounds read low 1 | [1] 1.01 | [2] 0.992 | [3] 1.04 | [4] 1.03 | locus YGR229C, strain SMI1, active compounds read low 1.03 | locus YMR307W, strain GAS1, active compounds read low 1.03 | locus YNL153C, strain GIM3, active compounds read low 0.993 | [5] 0.997 | [6] 0.974 | [7] 1 | [8] 0.996 | locus YPL241C, strain CIN2, active compounds read low 0.999
